# Assay results taken from PubChem BioAssay AID493087 (The Scripps Research Institute Molecular Screening Center, 2011).
# Hit rate of the full screen: of about 340,000 compounds, about 240 (0.071%) were called active. The full list was thinned out, with actives kept by preference. A number with no mark means an inactive call.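 Rule for the calls: active = activation above the mean of all tested compounds plus 3 SD, set per screening campaign (cut at about 17% in these data); inactive = the rest.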
# Biological target: Insulin-degrading enzyme (Homo sapiens) (UniProt P14735)
# Sequence (P14735 whole entry, looked up): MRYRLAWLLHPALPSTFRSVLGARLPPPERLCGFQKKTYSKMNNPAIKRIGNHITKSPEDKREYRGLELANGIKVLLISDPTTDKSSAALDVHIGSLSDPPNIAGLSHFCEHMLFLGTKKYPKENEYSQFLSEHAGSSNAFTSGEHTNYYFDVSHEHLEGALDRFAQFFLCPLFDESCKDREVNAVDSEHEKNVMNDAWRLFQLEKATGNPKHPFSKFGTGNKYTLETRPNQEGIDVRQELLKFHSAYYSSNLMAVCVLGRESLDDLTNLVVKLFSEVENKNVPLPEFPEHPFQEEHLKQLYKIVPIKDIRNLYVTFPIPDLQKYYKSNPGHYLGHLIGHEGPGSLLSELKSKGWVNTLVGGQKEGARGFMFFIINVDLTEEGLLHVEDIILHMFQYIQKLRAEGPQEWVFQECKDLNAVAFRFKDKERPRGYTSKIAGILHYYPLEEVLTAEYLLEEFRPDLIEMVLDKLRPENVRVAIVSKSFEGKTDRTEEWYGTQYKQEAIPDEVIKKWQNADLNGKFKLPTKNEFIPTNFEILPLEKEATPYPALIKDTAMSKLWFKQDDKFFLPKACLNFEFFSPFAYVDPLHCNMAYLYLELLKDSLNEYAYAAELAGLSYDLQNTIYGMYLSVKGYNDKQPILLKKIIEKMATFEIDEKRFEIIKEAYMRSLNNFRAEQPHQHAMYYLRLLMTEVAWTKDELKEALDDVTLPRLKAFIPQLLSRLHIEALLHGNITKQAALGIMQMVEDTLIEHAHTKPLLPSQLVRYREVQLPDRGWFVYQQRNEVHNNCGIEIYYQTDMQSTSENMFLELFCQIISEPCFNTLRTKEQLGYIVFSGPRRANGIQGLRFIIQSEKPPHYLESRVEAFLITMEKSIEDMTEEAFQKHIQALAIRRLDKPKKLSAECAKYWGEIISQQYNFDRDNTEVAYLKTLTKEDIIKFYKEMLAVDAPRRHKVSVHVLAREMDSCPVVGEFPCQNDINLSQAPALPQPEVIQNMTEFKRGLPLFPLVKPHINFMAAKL
# Assay: human IDE activators in live cells, primary screen, fluorescence polarization, HEK cells, FAbeta-B substrate (AID 493087)
# Conditions: FAbeta-B cleavage, at 5.96 µM, hits give high values, 0% vehicle, 100% cell-free pure enzyme wells
row,SMILES,activation
1,COc1ccc(NS(=O)(=O)c2ccc(N3CCN(CCO)CC3)c([N+](=O)[O-])c2)cc1,4.53%
2,CC(=O)c1ccc(N2CCN(CC(O)c3ccccc3)CC2)cc1 (stereo not given),3.22%
3,COc1cc2c3c(c1)/C(=C1/SC(=S)NC1=O)C(=O)N3C(C)(C)C=C2C,3.91%
4,COc1ccc2c(c1)c(=Cc1ccc(N(C)C)cc1)c1cc(-c3ccccc3)[n+](C)n12,-19.1%
5,O=C(Nc1ccccc1C(=O)N1CCCCC1)c1ccco1,7.42%
6,CSc1nnnn1-c1c(C)cc(C)cc1C,-3%
7,CCOC(=O)c1cccc(NC(=O)CN2C(=O)C3CC=CCC3C2=O)c1 (stereo not given),1.23%
8,Cc1noc(C)c1C(=O)OC(C)C(=O)Nc1ccc2c(c1)OCO2 (stereo not given),0.42%
9,Cc1ccccc1OC(=O)Cn1c(C(F)(F)F)nc2ccccc21,3.41%
10,Cn1c(=O)n(C)c2cc(S(=O)(=O)Nc3ccc(F)cc3)ccc21,4.63%
11,Cc1cc(C)cc(NC(=O)NC2CCCCCCC2)c1,0.99%
12,CC1CCC(NS(=O)(=O)c2ccc3c(c2)CC(=O)N3)CC1 (stereo not given),3.97%
13,Cc1ccc(CNC(=O)C2CCN(S(=O)(=O)c3ccc4nc5c(c(C(=O)O)c4c3)CC(C)CC5)CC2)cc1 (stereo not given),-1.27%
14,CCOC(=O)/C=C/c1ccc(C(F)(F)F)cc1S(=O)(=O)NC(C)(C)C,-1.81%
15,CCC(=O)NNc1cc(=O)c2c(=O)n(C)c(=O)n(C)c2[nH]1,3.85%
16,COC(=O)c1ccc(CNC(=O)Cn2cc(C)c(=O)[nH]c2=O)cc1,4.54%
17,Cc1cc(C)c(S(=O)(=O)Nc2c(C)n(C)n(-c3ccccc3)c2=O)cc1[N+](=O)[O-],0.96%
18,Cc1ccc(CNC(=O)CCCNC(=O)c2ccc(Cl)cc2)n1C,5.76%
19,CC(C)C(NC(=O)c1c(F)cccc1F)C(=O)NNC(=O)c1ccccc1 (stereo not given),5.51%
20,CC1CCN(C(=O)CCNC(=O)c2ccccc2)CC1,4.37%
21,COc1ccc(C2NC(=O)c3ccccc3N2)cc1 (stereo not given),3.47%
22,Cc1cc(=O)oc(C)c1C(=O)NCCN(C)Cc1ccccc1,-4.58%
23,CCN1CCN(C2CCCCC2NS(=O)(=O)c2ccc(Cl)cc2)CC1 (stereo not given),5.06%
24,O=C(COC(=O)c1ccncc1)Nc1ccc2c(c1)OCO2,3.58%
25,CCOCCCNC(=O)c1c[nH]c2cc(C)ccc2c1=O,4.46%
26,CCOC(=O)/C=C/CN(C(=O)OC(C)(C)C)S(=O)(=O)N1CC=CC1,34.8% (active)
27,Cn1c(N)c(C(=O)COC(=O)/C=C/c2cccc(C(F)(F)F)c2)c(=O)n(C)c1=O,4.24%
28,Cc1cccc(NC(=O)c2cccc(C(=O)Nc3cccc(C)c3C)n2)c1C,-1.85%

row,SMILES,activation
1,CCC(C)(C)NC(=O)CN(C(=O)C(=O)Nc1ccc2c(c1)OCCO2)C(C)(C)CC,4.63%
2,C=CCNC(=S)/N=c1/ccccn1Cc1ccccc1,4.17%
3,COc1ccccc1CC(NC(C)=O)C(=O)NC1CCN(C(=O)Nc2ccccc2Cl)CC1 (stereo not given),3.56%
4,OC(COc1ccccc1)CN1CCN(c2cccc(Cl)c2)CC1 (stereo not given),5.12%
5,COc1ccccc1/C=C/C1=NC(=C\N(C)C)/C(=O)O1,-5.01%
6,COc1ccc(-c2oc3ncn(Cc4ccco4)c(=N)c3c2-c2ccc(OC)cc2)cc1,5.41%
7,COc1ccc(CCNC(=O)CCNS(=O)(=O)c2cc(Br)cnc2N)cc1OC,3.78%
8,N#Cc1cccc(CN2CCC(=O)N([C@H](CO)c3ccccc3)CC2)c1,2.37%
9,O=C(CN1CCN(c2cccc(Cl)c2)CC1)Nc1ccc(S(=O)(=O)N2CCOCC2)cc1,-1.02%
10,O=C(O)CCn1cc(/C=C/C(=O)c2ccc(Cl)cc2)c(-c2cccc(Br)c2)n1,7.16%
11,COc1ccc(Cn2cc(CN3CCS(=O)(=O)N(Cc4ccc(-c5cccc(Cl)c5)cc4)C(C)C3=O)nn2)cc1 (stereo not given),1.16%
12,O=C(Nc1nn(Cc2ccccc2F)cc1Br)c1cccs1,2.02%
13,Brc1ccccc1C1Nc2cccc3cccc(c23)N1,8.61%
14,CC1CC(C)CN(CCCNC(=O)c2csc3c2CCCCC3)C1 (stereo not given),0.64%
15,Cc1ccc(S(=O)(=O)N(C)C)cc1NC(=O)CN1c2cccc3cccc(c23)S1(=O)=O,-4.07%
16,C=CCOC(=O)C1=C[C@H](c2ccc(Br)cc2)C[C@H](OCCCCO)O1,-1.17%
17,NS(=O)(=O)c1ccc(NC2=CC(c3ccc(F)cc3)N(c3ccc(S(N)(=O)=O)cc3)C2=O)cc1 (stereo not given),1.07%
18,COc1cc2ccccc2cc1C(=O)N(CCN(C)C)c1nc2c(F)cccc2s1,6.93%
19,Cc1ccccc1OC/C(O)=C(\C#N)c1nc2ccccc2[nH]1,22.2% (active)
20,CCOC(=O)CSc1nnc(CNC(=O)c2cccs2)n1-c1cc(OC)ccc1OC,0.94%
21,CN1CCN(C(=O)C(=O)c2cn(CC(=O)N3CCCC3)c3ccccc23)CC1,0.5%
22,CC1CCN(C(=O)C2CCN(S(=O)(=O)N3CCC4(CC3)OCCO4)CC2)CC1,0.48%
23,C#CCOCCOCCOCCNc1nc(N2CCN(C(=O)Cn3cc(CCO)nn3)CC2)nc(N2CCN(C(=O)Cn3cc(CCCN=C(N)N)nn3)CC2)n1,-2.84%
24,COc1ccc(-c2c(-c3cc(OC)cc(OC)c3)n(C)c3ccc(-c4ccn[nH]4)cc23)cc1,1.2%
25,O=C1CC(c2ccccc2)C(=O)N2C(=O)CC(c3ccccc3)C(=O)N12 (stereo not given),3.82%
26,Cc1ccc(-c2nc(COC(=O)c3c(C)noc3C)cs2)cc1,-2.15%
27,COC(=O)[C@]1(S(=O)(=O)c2ccccc2)C[C@@H]2ON=C(c3ccc(OC)cc3)[C@@H]2C1,-5.33%
